Source: PubChem
Shiga inhibitor: A qHTS for Small Molecule Inhibitors of Shiga Toxin; Vero cells, Shiga toxin protein synthesis inhibition reporter; inhibition, % at 38.7 µM; 290,000 tested, 9.2% active; AID 2315, 2010; in the data active = inhibition mostly above about 28%, no sharp cut-off; inactive = mostly below about 43%; also: 0% is about no effect
Pf growth 96h: Primary qHTS for delayed death inhibitors of the malarial parasite plastid, 96 hour incubation. P. falciparum luciferase reporter growth, 96 h. Potency, µM (doses to about 28.7 µM), for the others: at the top dose activity change, negative = inhibition, most hits filed as inhibitors. 320,000 tested, 6.9% active. AID 504834, 2011; also: potency is read from the fitted curve at half-maximal effect; % is scaled to controls: 0 for no effect and ±100 for the full control effect
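P. falciparum expressing integrated firefly luciferase, in erythrocytes at 2% hematocrit, 0.05% parasitemia, incubated with compounds 96 h at 37 C, 5% CO2. Growth inhibition read as loss of luminescence; two-generation exposure targets delayed-death apicoplast inhibitors.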
HCMV inh: qHTS Assay for inhibitors of the human cytomegalovirus (HCMV); activity change, negative = inhibition, % at 57.5 µM; AID 1259415, 2018; 410,000 tested, 4.5% active; HFF cells, HCMV-luciferase reporter, 72 h; hits give low values; in the data active = activity change below about -60%; inconclusive = no clear call, values can overlap the other calls; inactive = above about -39%; also: % is scaled to controls: 0 for no effect and ±100 for the full control effect
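Two compound doses tested in HFFs infected with HCMV-luciferase, MOI 1 PFU/cell, 72 h at 37C. Lysate luminescence read with OneGlo; data normalized against buffer-only and 10uM Salinomycin inhibitor controls.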
CHX counter-1: Cycloheximide Counterscreen for Small Molecule Inhibitors of Shiga Toxin. max response, %. 300,000 tested, 12% active. AID 2314, 2010. cell reporter, cycloheximide protein synthesis inhibition counterscreen; in the data active = max response mostly above about 13%, no sharp cut-off; inactive = mostly below about 14%; also: read at 38.3 µM for the half of the compounds with a filed dose; 0% is about no effect
Pf growth 48h: Primary qHTS for delayed death inhibitors of the malarial parasite plastid, 48 hour incubation. P. falciparum luciferase growth in erythrocytes, 48 h. Potency, µM (top dose mostly 28.7 µM), for the others: top-dose activity change, negative = inhibition, most hits filed as inhibitors. 310,000 tested, 5.9% active. AID 504832, 2011; also: potency is read from the fitted curve at half-maximal effect; % is scaled to controls: 0 for no effect and ±100 for the full control effect
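Luciferase-expressing P. falciparum in infected erythrocytes (2% hematocrit, 0.1% parasitemia final) in RPMI 1640/0.5% Albumax were exposed to compound for 48 hours at 37 C, 5% CO2; growth read as luminescence.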
CHX counter-2: Cycloheximide Counterscreen for Small Molecule Inhibitors of Shiga Toxin (Confirmatory) | Potency, µM (doses to about 38.3 µM), inactives show at the highest dose activity (activation), most hits filed as activators | Cycloheximide counterscreen, protein synthesis reporter, Shiga toxin assay | 510 tested, 3% active | shares compounds with Shiga inhibitor; calls by dose curve; also: potency is read from the fitted curve at half-maximal effect; 0% is about no effect
Starred values were filed as active, the others as inactive; [ ] = another dose, or the depositor's remark. A selection: hits, their analogues and other compounds. The true share with any hit is near 20%. Unless noted, calls follow the shape of the dose curve; as a rule, active = well fitted inhibition curve with a large enough effect; inconclusive = small, poorly fitted or top-dose-only effect, or another doubt; inactive = no such curve, though single readings can be large or run the other way.

Results for O=C1NC(=Nc2ccc(O)cc2)S/C1=C\C=C\c1ccco1 ?
Shiga inhibitor: 47.2*; Pf growth 96h: inconclusive; HCMV inh: inconclusive; CHX counter-1: 2.5; Pf growth 48h: inconclusive; CHX counter-2: inconclusive

Results for COc1cc(Cl)c(C)cc1NC(=O)CCc1c(C)nc2c3cccnc3nn2c1C ?
HCMV inh: 4.3

What do the screens show for `Cc1cccc(CS(=O)(=O)Cc2ccc(C(=O)NCc3ccccc3)o2)c1`?
Shiga inhibitor: -3.1; Pf growth 96h: inconclusive; HCMV inh: -13.6; CHX counter-1: -3.7; Pf growth 48h: 3.1%

How did Cc1ccc(Cn2nnc3c(=O)[nH]c(C4CCCN(C(=O)Nc5ccc(F)cc5F)C4)nc32)cc1 (stereo not drawn) do in these assays?
Shiga inhibitor: -11.9; Pf growth 96h: inconclusive; HCMV inh: -25.7; CHX counter-1: -3.6; Pf growth 48h: inconclusive

How did Cc1nnsc1S(=O)(=O)Cc1ccccc1C(F)(F)F do in these assays?
Shiga inhibitor: -14.6; Pf growth 96h: inconclusive; HCMV inh: -27.8; CHX counter-1: -2.0; Pf growth 48h: 1.5%

What do the screens show for `O=c1n(Cc2ccc(F)cc2)nc2n1-c1ccccc1SC2`?
Shiga inhibitor: 31.2*; Pf growth 96h: 22.7%; HCMV inh: 58.0; CHX counter-1: 14.0; Pf growth 48h: -3.6%; CHX counter-2: 5.8%

What do the screens show for `CCOc1ccc(N(CC(=O)NCc2ccc3c(c2)OCO3)C(=O)c2csnn2)cc1`?
Shiga inhibitor: 36.6*; Pf growth 96h: -9.8%; HCMV inh: 43.1; CHX counter-1: 4.1; Pf growth 48h: -9.7%; CHX counter-2: 1.2%

How did O=C(Nc1cccc(-c2cn3ccccc3n2)c1)c1cccs1 do in these assays?
Shiga inhibitor: 60.8*; Pf growth 96h: 82.5%; HCMV inh: -20.1; CHX counter-1: 33.7*; Pf growth 48h: 55.7%

What do the screens show for `O=[N+]([O-])c1ccccc1CCc1cnc(Cl)s1`?
Shiga inhibitor: -2.8; Pf growth 96h: 21.0%; HCMV inh: -35.2; CHX counter-1: -1.9; Pf growth 48h: -1.8%[0.00184 µM]

How did O=C(COc1cccc(C(F)(F)F)c1)NCC(c1cccs1)N1CCOCC1 (stereo not drawn) do in these assays?
Pf growth 96h: 14.7µM*; HCMV inh: -12.2; Pf growth 48h: 13.1µM*

Results for O=C(CNC(=O)c1ccc(Br)o1)NCC1CCCCC1 ?
Pf growth 96h: 5.6%; HCMV inh: 34.8; Pf growth 48h: -16.1%

Results for CC1CCc2sc(C(=O)N(C)CC(=O)Nc3ccc(N4CCOCC4)cc3)cc2C1 (stereo not drawn) ?
Shiga inhibitor: 13.0; Pf growth 96h: inconclusive; HCMV inh: -68.4*; CHX counter-1: -2.5; Pf growth 48h: inconclusive

What do the screens show for `Nc1ccc(CCc2nc3ccccc3o2)cc1`?
Shiga inhibitor: 64.3; Pf growth 96h: inconclusive; HCMV inh: -25.2; CHX counter-1: 28.2*; Pf growth 48h: 166.5%

How did O=C1[C@@H]2CSC(c3ccc(Cl)cc3)N2C(=O)N1c1ccccc1 (stereo partly drawn) do in these assays?
HCMV inh: -4.2

Results for COc1ccc(CC(=O)NCc2nnc(SCC(=O)Nc3ccc(OC)cc3)n2C)cc1 ?
Shiga inhibitor: -19.5; Pf growth 96h: inconclusive; HCMV inh: -31.7; CHX counter-1: -1.2; Pf growth 48h: 2.1%

What do the screens show for `CCC(C)C1C(C#N)=C(N)OC2=C1C(=O)CC(C)(C)C2` (stereo not drawn)?
Shiga inhibitor: 14.0*; Pf growth 96h: inconclusive; HCMV inh: 139.2; CHX counter-1: -2.1; Pf growth 48h: inconclusive; CHX counter-2: -1.5%

How did O=C1CC(c2ccccc2)=NN1c1nc(-c2ccccc2)cs1 do in these assays?
Shiga inhibitor: 1.7; Pf growth 96h: 19.4%; HCMV inh: -21.6; CHX counter-1: 8.0; Pf growth 48h: 2.4%

Results for CC(=O)Nc1ccc(CN(C)c2c(C)nc3ccc(C(=O)N4CCN(c5ccccc5)CC4)cn23)cc1 ?
HCMV inh: 1.0

Results for O=C(O)Cn1nnc(-c2ccc(OCc3ccccc3Cl)cc2)n1 ?
Shiga inhibitor: 39.9*; Pf growth 96h: 15.5%; HCMV inh: 30.0; CHX counter-1: -1.1; Pf growth 48h: -9.7%[0.00184 µM]; CHX counter-2: 2.7%

How did Cc1ccc2c(CN3CCCCC3C)cc(=O)oc2c1C (stereo not drawn) do in these assays?
Shiga inhibitor: 40.1*; Pf growth 96h: inconclusive; HCMV inh: 2.9; CHX counter-1: 5.4; Pf growth 48h: inconclusive; CHX counter-2: -1.3%

Results for Cc1cc(C)nc(SCc2nc3ccccc3n2C)n1 ?
Shiga inhibitor: 41.0*; Pf growth 96h: inconclusive; HCMV inh: 24.2; CHX counter-1: 12.7; Pf growth 48h: 30.5%; CHX counter-2: 8.4%

Results for O=C(NCc1ccco1)c1noc2c1CCCC2 ?
Shiga inhibitor: 41.9*; HCMV inh: 22.8; CHX counter-1: 10.4; Pf growth 48h: 58.6%; CHX counter-2: inconclusive

What do the screens show for `COc1cc(C2Nc3ccccc3NC3=C2C(=O)CC(C)(C)C3)cc(OC)c1OC(C)=O` (stereo not drawn)?
Shiga inhibitor: -18.6; Pf growth 96h: inconclusive; HCMV inh: 6.3; CHX counter-1: -2.4; Pf growth 48h: 127.9%

Results for COc1ccc(Cl)cc1NC(=O)Cn1nnc(C(=O)NCc2ccc3c(c2)OCO3)c1N ?
Shiga inhibitor: -6.3; Pf growth 96h: 4.6%; HCMV inh: -33.4; CHX counter-1: 2.1; Pf growth 48h: 16.1%

Results for COc1ccc(-n2ncc(C(C)NS(=O)(=O)c3cc(F)ccc3C)c2C)cc1 (stereo not drawn) ?
Shiga inhibitor: -4.0; Pf growth 96h: 5.6%; CHX counter-1: 20.8*; Pf growth 48h: -10.2%

How did O=C(NC(=S)NCC1CCCO1)c1ccccc1[N+](=O)[O-] (stereo not drawn) do in these assays?
Shiga inhibitor: 12.2; Pf growth 96h: -29.1%; HCMV inh: -36.2; CHX counter-1: 2.2; Pf growth 48h: 8.0%

How did CCn1cc(S(=O)(=O)c2ccccc2)c(=O)c2cc(C)ccc21 do in these assays?
HCMV inh: 18.4

Results for COc1ccc(CNC(=O)CN(C(=O)c2csnn2)c2ccc3c(c2)OCCO3)cc1 ?
Shiga inhibitor: 42.6*; Pf growth 96h: 40.9%; HCMV inh: 0.7; CHX counter-1: 9.0; Pf growth 48h: 13.0%; CHX counter-2: 4.2%

What do the screens show for `COc1cccc(Oc2ccc(N)cn2)c1`?
Shiga inhibitor: 29.0*; Pf growth 96h: 3.0%; HCMV inh: 11.4; CHX counter-1: 8.9; Pf growth 48h: 35.7%; CHX counter-2: 1.5%
